The results in this text go back to PubChem BioAssay (Tox21).

The nature of experiment [1]: qHTS assay to test for compound auto fluorescence at 535 nm (green) in HEK293 cells (AID 720680).
Experiment [2] can be described thus: qHTS assay to test for compound auto fluorescence at 460 nm (blue) in HEK293 cell free culture (AID 720681). In short, it runs like this:
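Blue fluorescence (Ex 405/Em 460 nm, triamterene-equivalent) was read immediately after pin transfer of compound or DMSO into medium (DMEM, 10% FBS) without cells.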

Experiment [3] is described as follows: qHTS assay to test for compound auto fluorescence at 535 nm (green) in HEK293 cell free culture (AID 720682). In short, it runs like this: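 Cell-free medium (DMEM, 10% FBS) receives compound or DMSO by pintool. Plate read directly at Ex 485/Em 535 nm. Signal converted to fluorescein equivalency.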
The nature of experiment [4]: qHTS assay to test for compound auto fluorescence at 590 nm (red) in HEK293 cell free culture (AID 720683). In short, it runs like this: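 Red-channel autofluorescence of compounds in culture medium (DMEM, 10% FBS), no cells, measured at 540/590 nm. Rose Bengal sodium is the reference fluorophore for equivalence.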
Experiment [5] is described as follows: qHTS assay to test for compound auto fluorescence at 590 nm (red) in HepG2 cell free culture (AID 720684). In short, it runs like this: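 No cells present: MEM + 10% FBS only. Compound pinned in, red label read (540/590 nm). Activity = fluorescence equivalent to Rose Bengal sodium.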
Experiment [6] in a line: qHTS assay to test for compound auto fluorescence at 460 nm (blue) in HepG2 cell free culture (AID 720685). In short, it runs like this:
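Cell-free plates of MEM plus 10% FBS received 23 nL compound or DMSO vehicle; blue-channel (405/460 nm) intensity scored against triamterene as reference fluorophore.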

Experiment [7] is described as follows: qHTS assay to test for compound auto fluorescence at 535 nm (green) in HepG2 cell free culture (AID 720686).
A short description of experiment [8]: qHTS assay to test for compound auto fluorescence at 460 nm (blue) in HepG2 cells (AID 720687). In short, it runs like this: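 Blue-channel autofluorescence (Ex/Em 405/460 nm, triamterene-equivalent) was measured after 1 hr compound exposure at 37 C, 5% CO2. Cells were HepG2, plated overnight at 37 C in MEM plus 10% FBS.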
The target in experiment [9] is Glucocorticoid receptor (Homo sapiens) (UniProt P04150). The experiment in a line: qHTS assay to identify small molecule agonists of the glucocorticoid receptor (GR) signaling pathway (AID 720691; active = well fitted activation curve with a large enough effect in the signal ratio in the repeat runs, not every such curve was filed as active; the % refers to the signal ratio). An outline of the steps:
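Measures GR pathway activation through a GRE-beta-lactamase reporter stably integrated in HeLa cells, with 18 h compound treatment at 37 C and fluorescence detection using a FRET substrate.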

For experiment [10] the target is unchanged. The experiment in a line: qHTS assay to identify small molecule antagonists of the glucocorticoid receptor (GR) signaling pathway (AID 720692; active = well fitted inhibition curve with a large enough effect in the signal ratio in the repeat runs, not every such curve was filed as active; the % refers to the signal ratio). In short, it runs like this: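 Tox21 10K library screened in concentration-response for blockade of dexamethasone (5 nM final)-induced GRE-bla reporter activity in HeLa cells; 18 h treatment, fluorescence read.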

The nature of experiment [11]: qHTS assay to identify small molecule antagonists of the glucocorticoid receptor (GR) signaling pathway - cell viability counter screen (AID 720693). Also: nearly all actives have a fitted effect of over 55% in size.
Experiment [12] in a line: qHTS assay for identifying genotoxic compounds that show differential cytotoxicity against isogenic chicken DT40 cell lines with known DNA damage response pathways - wild type cell line (AID 743012). Also: nearly all actives have a fitted effect of over 60% in size. Also: potency is read from the fitted curve at half-maximal effect. An outline of the steps:
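Endpoint: CellTiter-Glo luminescence, 30 min RT. Cells: wild type DT40, 300/well. Exposure: compounds in DMSO, 40 h, 37 C/5% CO2, after ~0.5 h pre-incubation.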

A short description of experiment [13]: qHTS assay for identifying genotoxic compounds that show differential cytotoxicity against isogenic chicken DT40 cell lines with known DNA damage response pathways - Rev3 mutant cell line (AID 743014). Also: nearly all actives have a fitted effect of over 55% in size. Also: potency is read from the fitted curve at half-maximal effect.
Experiment [14] in a line: qHTS assay for identifying genotoxic compounds that show differential cytotoxicity against isogenic chicken DT40 cell lines with known DNA damage response pathways - Rad54/Ku70 mutant cell line (AID 743015). Also: nearly all actives have a fitted effect of over 60% in size. Also: potency is read from the fitted curve at half-maximal effect.
Experiment [15] is described as follows: qHTS assay to identify small molecule antagonists of the androgen receptor (AR) signaling pathway - cell viability counter screen (AID 743033; also: nearly all actives have a fitted effect of over 45% in size).
The nature of experiment [16]: qHTS assay to identify small molecule antagonists of the androgen receptor (AR) signaling pathway using the MDA cell line - cell viability counter screen (AID 743041; also: nearly all actives have a fitted effect of over 45% in size). In short, it runs like this:
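Using the breast carcinoma line MDA-kb2 AR-luc, test chemicals were co-incubated with R1881 for 16 h; CellTiter-Fluor reagent, added at 15.5 h, provided a fluorescence measure of live cells.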

The target in experiment [17] is Androgen receptor (Homo sapiens) (UniProt P10275). The experiment in a line: qHTS assay to identify small molecule agonists of the androgen receptor (AR) signaling pathway (AID 743036; active = well fitted activation curve with a large enough effect in the signal ratio in the repeat runs, with a control signal flat, not every such curve was filed as active; the % refers to the signal ratio). An outline of the steps:
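AR-bla HEK293 cells, 2,000/well; 4 h preincubation 37C/5% CO2; compound (DMSO) 16 h at 37C; LiveBLAzer B/G FRET substrate 2 h RT; fluorescence intensity read-out.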

For experiment [18] the target is unchanged. Kind of experiment: qHTS assay to identify small molecule agonists of the androgen receptor (AR) signaling pathway using the MDA cell line (AID 743040; also: nearly all actives have a fitted effect of over 20% in size). An outline of the steps: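 Stable MMTV-luciferase reporter in MDA-kb2 cells; note the promoter carries GR as well as AR response elements. 16 h compound treatment, 37C, 0% CO2; ONE-Glo luminescence endpoint.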

The target is the same in experiment [19]. The experiment in a line: qHTS assay to identify small molecule antagonists of the androgen receptor (AR) signaling pathway using the MDA cell line (AID 743042; also: nearly all actives have a fitted effect of over 55% in size). In short, it runs like this:
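Antagonist mode: compounds plus R1881 agonist added to MDA-kb2 AR-luc cells, incubated 16 h at 37C. Luciferase reporter luminescence quantified, with multiplexed CellTiter-Fluor readout for cell viability.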

For experiment [20] the target is unchanged. The experiment in a line: qHTS assay to identify small molecule antagonists of the androgen receptor (AR) signaling pathway (AID 743035; active = well fitted inhibition curve with a large enough effect in the signal ratio in the repeat runs, not every such curve was filed as active; the % refers to the signal ratio). In short, it runs like this:
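R1881 agonist challenge of a HEK293 UAS-beta-lactamase AR reporter line in the presence of compound (16 h, 37C); signal taken as FRET fluorescence after 2 h with LiveBLAzer B/G substrate at room temperature.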

Structures are written as SMILES. Unmarked numbers belong to inactive results. Inconclusive results are not listed. Activity calls are given as the source filed them. Unless noted, calls follow the shape of the dose curve; as a rule, active = well fitted curve in the direction sought with a large enough effect in the repeat runs; inconclusive = weak or mixed curves; inactive = no such curve, though single readings can be large; an effect the other way counts as inactive or inconclusive.

Chain of Androgen receptor (Homo sapiens) (P10275 whole entry, looked up): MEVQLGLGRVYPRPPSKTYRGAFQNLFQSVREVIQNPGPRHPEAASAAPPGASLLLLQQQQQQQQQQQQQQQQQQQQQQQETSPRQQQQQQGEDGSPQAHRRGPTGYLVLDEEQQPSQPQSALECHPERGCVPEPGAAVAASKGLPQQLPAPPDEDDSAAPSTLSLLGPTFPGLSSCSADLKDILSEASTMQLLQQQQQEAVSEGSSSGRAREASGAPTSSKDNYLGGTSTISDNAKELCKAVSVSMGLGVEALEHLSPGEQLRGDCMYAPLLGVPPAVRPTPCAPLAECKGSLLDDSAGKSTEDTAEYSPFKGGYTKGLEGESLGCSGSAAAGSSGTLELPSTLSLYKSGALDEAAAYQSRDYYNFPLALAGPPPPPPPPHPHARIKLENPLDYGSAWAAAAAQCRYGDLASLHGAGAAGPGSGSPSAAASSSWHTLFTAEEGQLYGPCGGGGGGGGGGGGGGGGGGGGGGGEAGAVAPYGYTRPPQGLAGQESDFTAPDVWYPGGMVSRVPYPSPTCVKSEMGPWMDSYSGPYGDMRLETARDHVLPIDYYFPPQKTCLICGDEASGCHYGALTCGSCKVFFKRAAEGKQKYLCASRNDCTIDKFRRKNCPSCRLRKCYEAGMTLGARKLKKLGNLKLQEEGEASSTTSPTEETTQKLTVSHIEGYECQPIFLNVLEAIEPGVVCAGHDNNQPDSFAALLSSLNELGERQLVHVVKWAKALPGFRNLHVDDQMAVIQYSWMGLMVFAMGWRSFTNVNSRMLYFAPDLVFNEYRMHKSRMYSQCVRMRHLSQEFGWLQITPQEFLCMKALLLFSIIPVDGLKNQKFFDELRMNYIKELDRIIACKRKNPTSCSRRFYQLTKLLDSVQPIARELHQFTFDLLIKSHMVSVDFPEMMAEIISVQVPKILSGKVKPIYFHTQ
Chain of Glucocorticoid receptor (Homo sapiens) (P04150 whole entry, looked up): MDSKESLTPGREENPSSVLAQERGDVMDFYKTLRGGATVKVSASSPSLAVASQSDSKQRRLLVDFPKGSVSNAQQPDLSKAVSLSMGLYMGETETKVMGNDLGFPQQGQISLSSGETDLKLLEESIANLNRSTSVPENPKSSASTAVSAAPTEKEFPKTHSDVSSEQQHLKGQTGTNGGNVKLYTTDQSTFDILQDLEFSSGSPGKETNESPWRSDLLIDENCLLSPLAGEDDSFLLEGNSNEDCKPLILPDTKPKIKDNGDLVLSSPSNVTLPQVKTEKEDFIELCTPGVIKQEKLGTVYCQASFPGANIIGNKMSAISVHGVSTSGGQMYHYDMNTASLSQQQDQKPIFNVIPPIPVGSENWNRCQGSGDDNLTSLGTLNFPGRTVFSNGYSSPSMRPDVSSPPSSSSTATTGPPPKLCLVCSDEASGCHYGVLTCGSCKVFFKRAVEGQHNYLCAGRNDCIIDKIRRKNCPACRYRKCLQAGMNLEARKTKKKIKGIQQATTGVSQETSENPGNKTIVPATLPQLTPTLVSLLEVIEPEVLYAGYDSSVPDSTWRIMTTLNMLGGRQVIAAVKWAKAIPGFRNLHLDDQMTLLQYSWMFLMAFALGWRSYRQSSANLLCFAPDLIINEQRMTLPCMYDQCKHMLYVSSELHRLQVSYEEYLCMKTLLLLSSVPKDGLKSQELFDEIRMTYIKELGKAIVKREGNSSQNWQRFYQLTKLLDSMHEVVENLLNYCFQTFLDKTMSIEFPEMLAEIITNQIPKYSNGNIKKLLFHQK

With `CN1CCCCC1CCN1c2ccccc2Sc2ccc(S(C)=O)cc21` (configuration not stated), the Potency result in experiment [1], in experiment [2], in experiment [3], in experiment [4], in [5] and in experiment [6] was “inactive” in each case. For the same compound, the Potency entry in experiment [7], in [8], in [9], in experiment [10], in experiment [11] and in experiment [15] was “inactive” in each case. Besides, the Potency result in experiment [16] was “inactive”. In addition, the Potency in [12], in [13] and in experiment [14] was 29.8 µM (active) each time.

For `CC(C)(c1cc(Br)c(OCC(Br)CBr)c(Br)c1)c1cc(Br)c(OCC(Br)CBr)c(Br)c1` (configuration not stated), the Potency result in [1], in [2], in [3], in experiment [4], in experiment [5] and in experiment [6] was “inactive” each time. Further, the Potency result in experiment [7], in experiment [8], in experiment [9], in experiment [10], in [11] and in experiment [12] was “inactive” in each case. Also, the Potency entry in experiment [13], in experiment [14], in experiment [15] and in experiment [16] was “inactive” each time.

Turning to `COC(C)=O`, the Potency result in experiment [1], in experiment [2], in experiment [3], in [4], in experiment [5] and in [6] was “inactive” throughout. The Potency entry in [7], in [8], in experiment [9], in [10], in experiment [11] and in experiment [13] was “inactive” in each case. Also, the Potency result in experiment [15] is “inactive”.

With `C[C@@H](O)[C@H](N)C(=O)O`, the Potency result in experiment [1], in experiment [2], in [3], in [4], in experiment [5] and in experiment [6] was “inactive” in each case. Also, the Potency entry in experiment [7], in experiment [8], in experiment [9], in experiment [10], in experiment [11] and in experiment [12] was “inactive” each time. Besides, the Potency entry in experiment [14], in [15] and in experiment [16] was “inactive” each time.

`Cc1c(F)c(N2CCNC(C)C2)cc2c1c(=O)c(C(=O)O)cn2C1CC1` (configuration not stated): the Potency entry in experiment [1], in [2], in experiment [3], in experiment [4], in experiment [5] and in experiment [6] was “inactive” throughout. In addition, the Potency result in experiment [7], in experiment [8], in experiment [9], in experiment [10], in experiment [11] and in [12] was “inactive” throughout.

As for `O=[N+]([O-])c1cccc(C(F)(F)F)c1`, the Potency entry in experiment [1], in [2], in experiment [3], in experiment [4], in [5] and in experiment [6] was “inactive” in each case. In addition, the Potency entry in [7], in experiment [8], in [9], in experiment [10], in experiment [11] and in experiment [12] was “inactive” in each case. Also, the Potency entry in experiment [13], in [14], in experiment [15] and in experiment [16] was “inactive” each time.

For `CCCCCCCC`, the Potency result in [1], in [2], in [3], in experiment [4], in [5] and in experiment [6] was “inactive” in each case. For the same compound, the Potency result in experiment [7], in experiment [8], in [9], in experiment [10], in experiment [11] and in experiment [12] was “inactive” each time. The Potency result in experiment [13], in experiment [14], in experiment [15] and in [16] was “inactive” throughout.

As for `CC(C)Cn1cnc2c(N)nc3ccccc3c21`, the Potency result in experiment [1], in experiment [2], in [3], in experiment [4], in experiment [5] and in experiment [6] was “inactive” each time. In addition, the Potency result in experiment [7], in [8], in [9], in experiment [10], in experiment [11] and in experiment [15] was “inactive” in each case. In addition, the Potency result in experiment [17], in [16] and in experiment [19] was “inactive” each time. Further, the call in experiment [18] was inactive.

Turning to `C=CC(C)(CCC=C(C)C)OC=O` (configuration not stated), the Potency entry in experiment [1], in experiment [2], in experiment [3], in [4], in experiment [5] and in [6] was “inactive” each time. The Potency entry in [7], in experiment [8], in [9], in experiment [10], in [11] and in experiment [12] was “inactive” in each case. In experiment [15], the Potency result is “inactive”. The Potency in [13] was 24.3 µM (active); in [14], 54.5 µM (active).

On to `NC(=S)NC(N)=S`, for which the Potency entry in experiment [1], in experiment [2], in experiment [3], in [4], in experiment [5] and in [6] was “inactive” throughout. In addition, the Potency result in experiment [7], in experiment [8], in [9], in [10], in experiment [11] and in [15] was “inactive” throughout. The Potency entry in [20], in experiment [17], in experiment [16] and in experiment [19] was “inactive” throughout. Besides, the Potency in [12] and in experiment [13] was 61.1 µM (active) throughout. In addition, the compound was called inactive in experiment [18].

As for `CCCCCCCCCCOC(=O)c1ccccc1C(=O)OCCCCCCCC`, the Potency result in [1], in [2], in experiment [3], in experiment [4], in experiment [5] and in experiment [6] was “inactive” in each case. In addition, the Potency entry in experiment [7], in experiment [8], in experiment [9], in experiment [11], in experiment [12] and in experiment [13] was “inactive” throughout. The Potency result in [14], in [15], in experiment [17], in [16] and in experiment [19] was “inactive” each time. Besides, the compound was called inactive in experiment [18].

`CCN1C(=O)c2ccccc2C1Nc1ccc(OCCN2CCCCC2)cc1` (configuration not stated): the Potency entry in experiment [1], in experiment [2], in [3], in experiment [4], in experiment [5] and in [6] was “inactive” each time. For the same compound, the Potency entry in [7], in experiment [8], in experiment [9], in experiment [10], in experiment [11] and in experiment [13] was “inactive” in each case. The Potency result in [15], in experiment [20], in experiment [17] and in experiment [19] was “inactive” in each case. Besides, the Potency in experiment [12] is 26.6 µM (active). In addition, the result in [18] was inactive.

In the case of `Nc1ccc(C(=O)O)c(O)c1`, the Potency result in [1], in experiment [2], in [3], in experiment [4], in experiment [5] and in [6] was “inactive” in each case. The Potency entry in [7], in [8], in [9], in experiment [10], in experiment [11] and in experiment [12] was “inactive” each time. The Potency entry in experiment [15], in experiment [20], in [17], in [16] and in experiment [19] was “inactive” in each case. Also, the call in [18] was inactive.

For `CCO[Si](OCC)(OCC)OCC`, the Potency result in experiment [1], in experiment [2], in [3], in experiment [4], in experiment [5] and in [6] was “inactive” each time. Moreover, the Potency result in experiment [7], in [8], in experiment [9], in [10], in experiment [11] and in [12] was “inactive” in each case. In addition, the Potency entry in experiment [15] and in experiment [16] was “inactive” in each case.
